Screening results: PubChem, National Center for Advancing Translational Sciences (NCATS)
HP1b chromo inh: HTS for Inhibitors of HP1-beta Chromodomain Interactions with Methylated Histone Tails | Potency, µM (top dose mostly 114 µM), for inactives: at the top dose activity change, negative = inhibition, actives largely listed as inhibitors | AlphaScreen HP1-beta / biotin-H3K9me3 peptide binding | 390,000 tested, 0.56% active | Chromobox protein homolog 1 (Homo sapiens), P83916; further: nearly all actives have a fitted effect of over 70% in size
Target sequence (P83916 whole entry, looked up): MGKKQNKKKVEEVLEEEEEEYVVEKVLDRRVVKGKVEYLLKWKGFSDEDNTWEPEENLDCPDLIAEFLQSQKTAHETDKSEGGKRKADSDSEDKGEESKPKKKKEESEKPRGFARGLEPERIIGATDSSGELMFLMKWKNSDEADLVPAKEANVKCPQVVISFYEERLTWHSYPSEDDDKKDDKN
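Compound inhibition of the preformed complex between 50 nM HP1-beta and 50 nM biotinylated H3K9me3 peptide was read by AlphaScreen. Buffer was PBS pH 7.4 with 0.01% Tween-20. Incubations ran 30 min at room temperature, with 10 ug/mL donor/acceptor beads.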
PLK1 PBD block: qHTS for Inhibitors of PLK1-PDB (polo-like kinase 1 - polo-box domain): Primary Screen. Plk1 PBD binding of FITC phosphopeptide, fluorescence polarization. 360,000 tested, 2.8% active. Potency, µM, inactives show max response, negative = inhibition, hits mostly inhibitors. Serine/threonine-protein kinase PLK1 (Homo sapiens), P53350; further: series mostly up to about 57 µM; on the % scale 0 is the no-effect control and ±100 the full control effect; nearly all actives have a fitted effect of over 65% in size
JMJD2A Tudor: qHTS Assay for Inhibitors of JMJD2A-Tudor Domain | AID 504339, 2011 | Lysine-specific demethylase 4A (Homo sapiens), O75164 | Potency, µM (titrated, usually from 114 µM), for the others: at the top dose activity change, negative = inhibition, hits mostly inhibitors | 390,000 tested, 4.4% active | AlphaScreen JMJD2A-Tudor / H3K4me3 peptide binding; further: on the % scale 0 is the no-effect control and ±100 the full control effect; nearly all actives have a fitted effect of over 50% in size
BAZ2B inh: qHTS Assay for Inhibitors of BAZ2B | Bromodomain adjacent to zinc finger domain protein 2B (Homo sapiens), Q9UIF8 | AlphaScreen BAZ2B-H3K14Ac peptide displacement | Potency, µM (top dose mostly 114 µM), for the others: at the top dose activity change, negative = inhibition, usual class: inhibitors | 360,000 tested, 4.4% active | AID 504333, 2011; further: on the % scale 0 is the no-effect control and ±100 the full control effect; nearly all actives have a fitted effect of over 60% in size
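Inhibition is scored as reduced AlphaScreen emission. The BAZ2B/b-H3(5-23)K14Ac complex (50 nM each) in PBS pH 7.4, 0.01% Tween-20 meets compound (up to 110 uM) for 30 min at RT before bead addition.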
G9a inh-1: qHTS Assay for Inhibitors of Histone Lysine Methyltransferase G9a | G9a H3K9 monomethylation, AlphaScreen, 2 h | AID 504332, 2011 | Potency, µM (top dose mostly 102 µM), for the others: at the top dose activity, negative = inhibition, hits mostly inhibitors | 350,000 tested, 8.8% active; further: on the % scale 0 is the no-effect control and ±100 the full control effect; nearly all actives have a fitted effect of over 75% in size
Target sequence (Q96KQ7 913-1193 limits assumed): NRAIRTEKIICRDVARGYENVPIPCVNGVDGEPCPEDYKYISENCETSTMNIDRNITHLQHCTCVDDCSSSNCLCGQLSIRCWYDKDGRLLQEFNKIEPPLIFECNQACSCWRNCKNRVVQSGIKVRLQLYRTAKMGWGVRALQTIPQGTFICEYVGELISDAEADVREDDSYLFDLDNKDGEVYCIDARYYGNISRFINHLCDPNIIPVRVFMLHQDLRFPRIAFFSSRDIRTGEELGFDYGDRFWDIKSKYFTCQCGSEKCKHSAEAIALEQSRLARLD
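Signal arises when biotinylated H3K9 peptide, once monomethylated, bridges streptavidin donor and antibody-captured acceptor beads. Enzyme at 20 nM was preincubated 15 min with test compounds; peptide 500 nM and SAM 20 uM then reacted for 2 h.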
Sfp inh: qHTS Assay for Inhibitors of Bacillus subtilis Sfp phosphopantetheinyl transferase (PPTase); 310,000 tested, 3.5% active; Potency, µM, without a hit: largest response in the series, negative = inhibition, hits mostly inhibitors; Biochemical Sfp PPTase activity, qHTS; 4'-phosphopantetheinyl transferase ffp (Bacillus subtilis), Q9F4F7; AID 1490, 2009;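 further: the enzyme is Sfp with the accession as filed and its product quenches rhodamine fluorescence; 0% = enzyme reaction without inhibitor and -100% = no enzyme wells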
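Reaction rates are the 30-min fluorescence difference (ex 525, em 598 nm) in wells containing 15 nM Sfp, 5 uM rhodamine-CoA and 12.5 uM BHQ-2-YbbR at pH 7.6 with 10 mM MgCl2.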
G9a inh-2: qHTS Assay for Inhibitors of Histone Lysine Methyltransferase G9a: Hit Confirmation; shares compounds with JMJD2A Tudor; G9a H3K9 monomethylation, AlphaScreen, 2 h; Potency, µM, hits mostly inhibitors; 370 tested, 89% active; further: nearly all actives have a fitted effect of over 65% in size
TbPYK inh: qHTS of Trypanosoma Brucei Inhibitors: Confirmatory Assay for Cherry-picked Compounds | 890 tested, 67% active | shares compounds with PLK1 PBD block | Potency, µM (doses to about 76.9 µM), inactives show at the top dose activity change, negative = inhibition, actives largely listed as inhibitors | recombinant TbPYK, Kinase-Glo ATP luminescence; further: on the % scale 0 is the no-effect control and ±100 the full control effect; nearly all actives have a fitted effect of over 70% in size
TbPYK ADP-Glo: qHTS of Trypanosoma Brucei Inhibitors: Orthogonal Assay for Cherry-picked Compounds | shares compounds with PLK1 PBD block | recombinant TbPYK, ADP-Glo luminescence, 60 min | Potency, µM (titrated, usually from 76.9 µM), for inactives: top-dose activity change, negative = inhibition, actives largely listed as inhibitors | 890 tested, 62% active | AID 720584, 2013; further: on the % scale 0 is the no-effect control and ±100 the full control effect; nearly all actives have a fitted effect of over 75% in size
The depositor's hits bear a star; [ ] = dose if it differs, or a comment. Shown are actives, neighbours in structure and some others; about 12% of the full set was active somewhere. The call rests on the fitted dose curve; in most records, active means well fitted curve in the direction sought with a large enough effect; inconclusive means small, poorly fitted or top-dose-only effect, or another doubt; inactive means no such curve, though single readings can be large; an effect the other way counts as inactive or inconclusive. Potency means the concentration at half of the fitted maximal effect.

Screening COc1ccc(CN2CCCC(C(=O)c3cccc(Cl)c3)C2)cc1 (stereo not given) returned HP1b chromo inh 58%, PLK1 PBD block -1%, JMJD2A Tudor 0%, BAZ2B inh -5%, G9a inh-1 20% and Sfp inh -3%.
For CC(=O)Nc1cc([As](=O)(O)O)ccc1O the results were HP1b chromo inh 17%, PLK1 PBD block -10%, JMJD2A Tudor -20%, BAZ2B inh -37%, G9a inh-1 -2%[59 µM] and Sfp inh -12%.
For COc1ccc(N2C(=O)/C(=C/c3ccc(C)o3)C(=O)NC2=S)c(OC)c1 the results were HP1b chromo inh -23%, PLK1 PBD block 11µM*, JMJD2A Tudor 50µM*, BAZ2B inh 50µM*, G9a inh-1 12%[0.501 µM], Sfp inh 40µM*, TbPYK inh 1.4µM* and TbPYK ADP-Glo 13µM*.
Screening COc1ccc(CCNCc2ccncc2)cc1OC returned HP1b chromo inh inconclusive, PLK1 PBD block -13%, JMJD2A Tudor 11µM*, BAZ2B inh 50µM*, G9a inh-1 2.5µM*, Sfp inh 45µM* and G9a inh-2 45*.
For CCOP(=O)(C#Cc1ccccc1)C(O)c1ccc(Br)cc1 (stereo not given) the results were HP1b chromo inh 26%, PLK1 PBD block -9%, JMJD2A Tudor -13%, BAZ2B inh 0%, G9a inh-1 2% and Sfp inh 3%.
CNC(=O)Oc1ccccc1C(=O)Nc1ccccc1 was read as G9a inh-1 8%[12.7 µM] and Sfp inh 1%.
For Cc1cccc(OCC(=O)N2CCN(Cc3ccncc3)CC2)c1 the results were HP1b chromo inh -40%, PLK1 PBD block 2%, JMJD2A Tudor 1.3µM*, BAZ2B inh 18µM*, G9a inh-1 2.5µM*, Sfp inh inconclusive and G9a inh-2 8.9*.
For C/C(=N\N1CCCCCC1)c1c(O)n(C)c(=O)n(C)c1=O the results were BAZ2B inh -7%, G9a inh-1 17%[12.7 µM] and Sfp inh 24%.
O=C1NC(=O)N(Cc2ccccc2)C(=O)/C1=C\c1ccco1 was read as HP1b chromo inh inconclusive, PLK1 PBD block 2.1µM*, JMJD2A Tudor inconclusive, BAZ2B inh 40µM*, G9a inh-1 35µM*, Sfp inh -29%, TbPYK inh 32µM* and TbPYK ADP-Glo inconclusive.
`O=C1NC(=S)NC(=O)C1=Cc1cccc2cc3ccccc3cc12` gave HP1b chromo inh 8%, PLK1 PBD block 0.75µM*, JMJD2A Tudor -21%, BAZ2B inh 32µM*, G9a inh-1 16µM* and Sfp inh 25µM*.
`Cc1ccc(OC(F)F)c(N2C(=O)C3C4CCC(O4)C3C2=O)c1` (stereo not given) gave HP1b chromo inh 32%, PLK1 PBD block -1%, JMJD2A Tudor 3%, BAZ2B inh 15% and G9a inh-1 21%[2.33 µM].
For COc1ccc(-c2ccc(OC)c(OC)c2OC)cc1 the results were HP1b chromo inh 54%, PLK1 PBD block -9% and JMJD2A Tudor 49%.
`COc1ccc(CN2CCN(Cc3ccccc3OC)CC2)cc1` gave HP1b chromo inh inconclusive, PLK1 PBD block -1%, JMJD2A Tudor 4µM*, BAZ2B inh 25µM*, G9a inh-1 2µM*, Sfp inh inconclusive and G9a inh-2 3.6*.
Screening COc1ccc(OCC(=O)N2CCN(Cc3cccc(OC)c3OC)CC2)cc1 returned HP1b chromo inh inconclusive, JMJD2A Tudor 7.9µM*, BAZ2B inh 50µM*, G9a inh-1 2µM* and G9a inh-2 29*.
`CCN(CC1CCCN(CCc2cccc(OC)c2)C1)C(=O)c1ccc(COC)o1` (stereo not given) gave HP1b chromo inh 41%, PLK1 PBD block -1%, JMJD2A Tudor -20%, BAZ2B inh -2%, G9a inh-1 28% and Sfp inh 8%.
`O=C1CC2OCC=C3CN4CCC56c7ccccc7N1C5[C@H]2[C@H]3C[C@H]46` (stereo not given in full) (tested in a mixture with another compound) gave G9a inh-1 -34%[12.7 µM] and Sfp inh 22%.
`CN1C(=O)NC(=O)/C(=C/c2ccc([N+](=O)[O-])o2)C1=O` gave HP1b chromo inh 50µM*, PLK1 PBD block 4.7µM*, JMJD2A Tudor 22µM*, BAZ2B inh 50µM*, Sfp inh 18µM*, TbPYK inh 8.9µM* and TbPYK ADP-Glo inconclusive.
For O=C1CS[C@@H](c2ccccc2Cl)c2cc(Cl)ccc2N1 the results were Sfp inh -2%.
Screening Cc1ccc(N2C(=O)NC(=O)/C(=C\c3cccn3C(C)(C)C)C2=O)cc1 returned HP1b chromo inh 42%, PLK1 PBD block inconclusive, JMJD2A Tudor -16%, BAZ2B inh -1%, G9a inh-1 inconclusive and Sfp inh 15%.
For CN(C)c1ccc(NC(=O)Oc2ccccc2)cc1 the results were HP1b chromo inh -40%, PLK1 PBD block -22%, JMJD2A Tudor inconclusive, BAZ2B inh 45µM*, G9a inh-1 1.6µM*, Sfp inh 79µM* and G9a inh-2 1.4*.
For CSCCC(c1nnnn1C(C)(C)C)N1CCC2(CC1)C(=O)NCN2c1ccccc1 (stereo not given) the results were PLK1 PBD block 4%.
